Results reported in article PMC11006913.
Numbering of substitutions follows the chain as printed.

What was measured:
Assay in all cases: PBM; 200 nM protein, PBS
Settings in all cases: dsDNA, one strand shown
HOXB4 [1] = biological target: HOXB4 (Homo sapiens, UniProt P17483 148-234)
VENTX [2] = biological target: T1, VENTX (Homo sapiens, UniProt O95231 78-163, R121Q)
T1 sequence: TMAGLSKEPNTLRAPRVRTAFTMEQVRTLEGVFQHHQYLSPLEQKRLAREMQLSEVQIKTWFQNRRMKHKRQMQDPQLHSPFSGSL

HOXA4 [3] = biological target: HOXA4 (Homo sapiens, UniProt Q00056 201-287, W262R)
VENTX [4] = biological target: T2, VENTX (Homo sapiens, UniProt O95231 78-163)
T2 sequence: T1 sequence with Q44R

HOXA7 [5] = biological target: HOXA7 (Homo sapiens, UniProt P31268 116-202)
VENTX [6] = biological target: T3, VENTX (Homo sapiens, UniProt O95231 78-163, Y115F)
T3 sequence: T1 sequence with Y38F, Q44R

HOXB6 [7] = biological target: HOXB6 (Homo sapiens, UniProt P17509 132-218, K202E)
HOXA2 [8] = biological target: HOXA2 (Homo sapiens, UniProt O43364 129-215, R185T)
HOXA4 [9] = biological target: HOXA4 (Homo sapiens, UniProt Q00056 201-287, R217L)
HOXB4 [10] = biological target: HOXB4 (Homo sapiens, UniProt P17483 148-234, V174I)
HOXA2 [11] = biological target: HOXA2 (Homo sapiens, UniProt O43364 129-215, R185K)
HOXA4 [12] = biological target: HOXA4 (Homo sapiens, UniProt Q00056 201-287)
VAX1 [13] = biological target: VAX1 (Homo sapiens, UniProt Q5SQQ9 86-172)
VAX1 [14] = biological target: VAX1 (Homo sapiens, UniProt Q5SQQ9 86-172, T142I)
HOXA2 [15] = biological target: HOXA2 (Homo sapiens, UniProt O43364 129-215, Y150S)
HOXA7 [16] = biological target: HOXA7 (Homo sapiens, UniProt P31268 116-202, W177C)
HOXA4 [17] = biological target: HOXA4 (Homo sapiens, UniProt Q00056 201-287, W262F)
HOXA2 [18] = biological target: HOXA2 (Homo sapiens, UniProt O43364 129-215)
VAX1 [19] = biological target: VAX1 (Homo sapiens, UniProt Q5SQQ9 86-172, K157R)
HOXB6 [20] = biological target: HOXB6 (Homo sapiens, UniProt P17509 132-218)
Chain of HOXB6 (Homo sapiens, UniProt P17509 132-218) (P17509 132-218): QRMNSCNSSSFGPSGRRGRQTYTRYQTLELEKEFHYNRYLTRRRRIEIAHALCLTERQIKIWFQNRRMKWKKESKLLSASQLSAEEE

Chain of VAX1 (Homo sapiens, UniProt Q5SQQ9 86-172, K157R) (Q5SQQ9 86-172 K157R): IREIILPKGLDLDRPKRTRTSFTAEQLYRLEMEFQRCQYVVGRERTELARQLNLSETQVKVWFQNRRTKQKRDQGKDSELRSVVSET
Chain of VAX1 (Homo sapiens, UniProt Q5SQQ9 86-172, T142I) (Q5SQQ9 86-172 T142I): as the sequence (Q5SQQ9 86-172 K157R) above, with T57I, R72K counted along it
Chain of HOXA4 (Homo sapiens, UniProt Q00056 201-287, R217L) (Q00056 201-287 R217L): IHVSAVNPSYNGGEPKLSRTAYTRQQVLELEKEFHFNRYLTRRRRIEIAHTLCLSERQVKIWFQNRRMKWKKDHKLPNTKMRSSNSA
Chain of HOXA4 (Homo sapiens, UniProt Q00056 201-287) (Q00056 201-287): as the sequence (Q00056 201-287 R217L) above, with L17R counted along it
Chain of HOXA2 (Homo sapiens, UniProt O43364 129-215, R185K) (O43364 129-215 R185K): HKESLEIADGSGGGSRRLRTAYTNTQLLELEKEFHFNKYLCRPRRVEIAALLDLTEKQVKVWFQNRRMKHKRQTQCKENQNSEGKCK
Chain of HOXB4 (Homo sapiens, UniProt P17483 148-234) (P17483 148-234): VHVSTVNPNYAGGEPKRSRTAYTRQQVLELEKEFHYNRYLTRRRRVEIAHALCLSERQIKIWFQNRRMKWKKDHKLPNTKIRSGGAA
Chain of HOXA2 (Homo sapiens, UniProt O43364 129-215, Y150S) (O43364 129-215 Y150S): as the sequence (O43364 129-215 R185K) above, with Y22S, K57R counted along it
Chain of HOXB6 (Homo sapiens, UniProt P17509 132-218, K202E) (P17509 132-218 K202E): as the sequence (P17509 132-218) above, with K71E counted along it
Chain of HOXA4 (Homo sapiens, UniProt Q00056 201-287, W262R) (Q00056 201-287 W262R): as the sequence (Q00056 201-287 R217L) above, with L17R, W62R counted along it
Chain of HOXB4 (Homo sapiens, UniProt P17483 148-234, V174I) (P17483 148-234 V174I): as the sequence (P17483 148-234) above, with V27I counted along it
Chain of VAX1 (Homo sapiens, UniProt Q5SQQ9 86-172) (Q5SQQ9 86-172): as the sequence (Q5SQQ9 86-172 K157R) above, with R72K counted along it
Chain of HOXA2 (Homo sapiens, UniProt O43364 129-215) (O43364 129-215): as the sequence (O43364 129-215 R185K) above, with K57R counted along it
Chain of HOXA4 (Homo sapiens, UniProt Q00056 201-287, W262F) (Q00056 201-287 W262F): as the sequence (Q00056 201-287 R217L) above, with L17R, W62F counted along it
Chain of HOXA7 (Homo sapiens, UniProt P31268 116-202) (P31268 116-202): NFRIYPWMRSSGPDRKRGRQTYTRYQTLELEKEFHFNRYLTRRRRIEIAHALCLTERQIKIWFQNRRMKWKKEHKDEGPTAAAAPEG
Chain of HOXA7 (Homo sapiens, UniProt P31268 116-202, W177C) (P31268 116-202 W177C): as the sequence (P31268 116-202) above, with W62C counted along it
Chain of HOXA2 (Homo sapiens, UniProt O43364 129-215, R185T) (O43364 129-215 R185T): as the sequence (O43364 129-215 R185K) above, with K57T counted along it

## GTCATTAA
HOXB4 [1]
  binding signal: 13.3 upbm affinity estimate (log intensity, higher = more binding, comparable within an allelic series)
VENTX [2]
  binding signal: 12.1 upbm affinity estimate (log intensity, higher = more binding, comparable within an allelic series)
HOXA4 [3]
  binding signal: 10.9 upbm affinity estimate (log intensity, higher = more binding, comparable within an allelic series)
VENTX [4]
  binding signal: 12.6 upbm affinity estimate (log intensity, higher = more binding, comparable within an allelic series)
HOXA7 [5]
  binding signal: 12.2 upbm affinity estimate (log intensity, higher = more binding, comparable within an allelic series)
VENTX [6]
  binding signal: 12.1 upbm affinity estimate (log intensity, higher = more binding, comparable within an allelic series)
HOXB6 [7]
  binding signal: 10.3 upbm affinity estimate (log intensity, higher = more binding, comparable within an allelic series)
HOXA2 [8]
  binding signal: 13.2 upbm affinity estimate (log intensity, higher = more binding, comparable within an allelic series)
HOXA4 [9]
  binding signal: 12.9 upbm affinity estimate (log intensity, higher = more binding, comparable within an allelic series)
HOXB4 [10]
  binding signal: 13.9 upbm affinity estimate (log intensity, higher = more binding, comparable within an allelic series)
HOXA2 [11]
  binding signal: 13.8 upbm affinity estimate (log intensity, higher = more binding, comparable within an allelic series)
HOXA4 [12]
  binding signal: 14.1 upbm affinity estimate (log intensity, higher = more binding, comparable within an allelic series)
VAX1 [13]
  binding signal: 13.4 upbm affinity estimate (log intensity, higher = more binding, comparable within an allelic series)
VAX1 [14]
  binding signal: 13.4 upbm affinity estimate (log intensity, higher = more binding, comparable within an allelic series)
HOXA2 [15]
  binding signal: 11 upbm affinity estimate (log intensity, higher = more binding, comparable within an allelic series)
HOXA7 [16]
  binding signal: 8.94 upbm affinity estimate (log intensity, higher = more binding, comparable within an allelic series)
HOXA4 [17]
  binding signal: 12.6 upbm affinity estimate (log intensity, higher = more binding, comparable within an allelic series)
HOXA2 [18]
  binding signal: 12.9 upbm affinity estimate (log intensity, higher = more binding, comparable within an allelic series)
VAX1 [19]
  binding signal: 13.3 upbm affinity estimate (log intensity, higher = more binding, comparable within an allelic series)
HOXB6 [20]
  binding signal: 12.4 upbm affinity estimate (log intensity, higher = more binding, comparable within an allelic series)

## AGTCATTA
HOXB4 [1]
  binding signal: 13.1 upbm affinity estimate (log intensity, higher = more binding, comparable within an allelic series)
VENTX [2]
  binding signal: 11.7 upbm affinity estimate (log intensity, higher = more binding, comparable within an allelic series)
HOXA4 [3]
  binding signal: 10.6 upbm affinity estimate (log intensity, higher = more binding, comparable within an allelic series)
HOXA7 [5]
  binding signal: 11.5 upbm affinity estimate (log intensity, higher = more binding, comparable within an allelic series)
VENTX [6]
  binding signal: 11.7 upbm affinity estimate (log intensity, higher = more binding, comparable within an allelic series)
HOXB6 [7]
  binding signal: 9.89 upbm affinity estimate (log intensity, higher = more binding, comparable within an allelic series)
HOXA2 [8]
  binding signal: 12.9 upbm affinity estimate (log intensity, higher = more binding, comparable within an allelic series)
HOXA4 [9]
  binding signal: 12.5 upbm affinity estimate (log intensity, higher = more binding, comparable within an allelic series)
HOXB4 [10]
  binding signal: 13.7 upbm affinity estimate (log intensity, higher = more binding, comparable within an allelic series)
HOXA2 [11]
  binding signal: 13.5 upbm affinity estimate (log intensity, higher = more binding, comparable within an allelic series)
HOXA4 [12]
  binding signal: 13.9 upbm affinity estimate (log intensity, higher = more binding, comparable within an allelic series)
VAX1 [13]
  binding signal: 13.1 upbm affinity estimate (log intensity, higher = more binding, comparable within an allelic series)
VAX1 [14]
  binding signal: 13 upbm affinity estimate (log intensity, higher = more binding, comparable within an allelic series)
HOXA2 [15]
  binding signal: 10.9 upbm affinity estimate (log intensity, higher = more binding, comparable within an allelic series)
HOXA7 [16]
  binding signal: 8.85 upbm affinity estimate (log intensity, higher = more binding, comparable within an allelic series)
HOXA4 [17]
  binding signal: 12 upbm affinity estimate (log intensity, higher = more binding, comparable within an allelic series)
HOXA2 [18]
  binding signal: 12.7 upbm affinity estimate (log intensity, higher = more binding, comparable within an allelic series)
VAX1 [19]
  binding signal: 12.9 upbm affinity estimate (log intensity, higher = more binding, comparable within an allelic series)
HOXB6 [20]
  binding signal: 11.7 upbm affinity estimate (log intensity, higher = more binding, comparable within an allelic series)

## GGTCATTA
HOXB4 [1]
  binding signal: 13.3 upbm affinity estimate (log intensity, higher = more binding, comparable within an allelic series)
VENTX [2]
  binding signal: 11.8 upbm affinity estimate (log intensity, higher = more binding, comparable within an allelic series)
HOXA4 [3]
  binding signal: 10.6 upbm affinity estimate (log intensity, higher = more binding, comparable within an allelic series)
VENTX [4]
  binding signal: 12.4 upbm affinity estimate (log intensity, higher = more binding, comparable within an allelic series)
HOXA7 [5]
  binding signal: 11.8 upbm affinity estimate (log intensity, higher = more binding, comparable within an allelic series)
VENTX [6]
  binding signal: 11.8 upbm affinity estimate (log intensity, higher = more binding, comparable within an allelic series)
HOXB6 [7]
  binding signal: 9.99 upbm affinity estimate (log intensity, higher = more binding, comparable within an allelic series)
HOXA2 [8]
  binding signal: 13 upbm affinity estimate (log intensity, higher = more binding, comparable within an allelic series)
HOXA4 [9]
  binding signal: 12.5 upbm affinity estimate (log intensity, higher = more binding, comparable within an allelic series)
HOXB4 [10]
  binding signal: 14 upbm affinity estimate (log intensity, higher = more binding, comparable within an allelic series)
HOXA2 [11]
  binding signal: 13.7 upbm affinity estimate (log intensity, higher = more binding, comparable within an allelic series)
HOXA4 [12]
  binding signal: 13.9 upbm affinity estimate (log intensity, higher = more binding, comparable within an allelic series)
VAX1 [13]
  binding signal: 13.6 upbm affinity estimate (log intensity, higher = more binding, comparable within an allelic series)
VAX1 [14]
  binding signal: 13.5 upbm affinity estimate (log intensity, higher = more binding, comparable within an allelic series)
HOXA2 [15]
  binding signal: 10.9 upbm affinity estimate (log intensity, higher = more binding, comparable within an allelic series)
HOXA7 [16]
  binding signal: 8.85 upbm affinity estimate (log intensity, higher = more binding, comparable within an allelic series)
HOXA4 [17]
  binding signal: 11.9 upbm affinity estimate (log intensity, higher = more binding, comparable within an allelic series)
HOXA2 [18]
  binding signal: 12.8 upbm affinity estimate (log intensity, higher = more binding, comparable within an allelic series)
VAX1 [19]
  binding signal: 13.6 upbm affinity estimate (log intensity, higher = more binding, comparable within an allelic series)
HOXB6 [20]
  binding signal: 12.1 upbm affinity estimate (log intensity, higher = more binding, comparable within an allelic series)

## ATTATTAA
HOXB4 [1]
  binding signal: 12.9 upbm affinity estimate (log intensity, higher = more binding, comparable within an allelic series)
HOXB6 [7]
  binding signal: 10.1 upbm affinity estimate (log intensity, higher = more binding, comparable within an allelic series)
HOXB4 [10]
  binding signal: 13.6 upbm affinity estimate (log intensity, higher = more binding, comparable within an allelic series)

## TATTAATA
HOXB4 [1]
  binding signal: 12.7 upbm affinity estimate (log intensity, higher = more binding, comparable within an allelic series)
HOXA7 [5]
  binding signal: 11.2 upbm affinity estimate (log intensity, higher = more binding, comparable within an allelic series)
HOXB6 [7]
  binding signal: 10 upbm affinity estimate (log intensity, higher = more binding, comparable within an allelic series)
HOXB4 [10]
  binding signal: 13.3 upbm affinity estimate (log intensity, higher = more binding, comparable within an allelic series)
HOXA7 [16]
  binding signal: 9.08 upbm affinity estimate (log intensity, higher = more binding, comparable within an allelic series)
HOXB6 [20]
  binding signal: 11.7 upbm affinity estimate (log intensity, higher = more binding, comparable within an allelic series)

## TCCATTAA
HOXB4 [1]
  binding signal: 13 upbm affinity estimate (log intensity, higher = more binding, comparable within an allelic series)
VENTX [2]
  binding signal: 11.7 upbm affinity estimate (log intensity, higher = more binding, comparable within an allelic series)
HOXA4 [3]
  binding signal: 10.5 upbm affinity estimate (log intensity, higher = more binding, comparable within an allelic series)
HOXA7 [5]
  binding signal: 11.2 upbm affinity estimate (log intensity, higher = more binding, comparable within an allelic series)
HOXB6 [7]
  binding signal: 9.96 upbm affinity estimate (log intensity, higher = more binding, comparable within an allelic series)
HOXA4 [9]
  binding signal: 11.9 upbm affinity estimate (log intensity, higher = more binding, comparable within an allelic series)
HOXB4 [10]
  binding signal: 13.6 upbm affinity estimate (log intensity, higher = more binding, comparable within an allelic series)
HOXA4 [12]
  binding signal: 13.7 upbm affinity estimate (log intensity, higher = more binding, comparable within an allelic series)
VAX1 [13]
  binding signal: 12.8 upbm affinity estimate (log intensity, higher = more binding, comparable within an allelic series)
VAX1 [14]
  binding signal: 12.2 upbm affinity estimate (log intensity, higher = more binding, comparable within an allelic series)
HOXA7 [16]
  binding signal: 8.72 upbm affinity estimate (log intensity, higher = more binding, comparable within an allelic series)
HOXA4 [17]
  binding signal: 11.4 upbm affinity estimate (log intensity, higher = more binding, comparable within an allelic series)
VAX1 [19]
  binding signal: 12.2 upbm affinity estimate (log intensity, higher = more binding, comparable within an allelic series)
HOXB6 [20]
  binding signal: 11.7 upbm affinity estimate (log intensity, higher = more binding, comparable within an allelic series)

## ACTCATTA
HOXB4 [1]
  binding signal: 13 upbm affinity estimate (log intensity, higher = more binding, comparable within an allelic series)
VENTX [2]
  binding signal: 11.6 upbm affinity estimate (log intensity, higher = more binding, comparable within an allelic series)
HOXA4 [3]
  binding signal: 10.7 upbm affinity estimate (log intensity, higher = more binding, comparable within an allelic series)
VENTX [4]
  binding signal: 12.4 upbm affinity estimate (log intensity, higher = more binding, comparable within an allelic series)
VENTX [6]
  binding signal: 11.7 upbm affinity estimate (log intensity, higher = more binding, comparable within an allelic series)
HOXA2 [8]
  binding signal: 13 upbm affinity estimate (log intensity, higher = more binding, comparable within an allelic series)
HOXA4 [9]
  binding signal: 12.1 upbm affinity estimate (log intensity, higher = more binding, comparable within an allelic series)
HOXB4 [10]
  binding signal: 13.6 upbm affinity estimate (log intensity, higher = more binding, comparable within an allelic series)
HOXA2 [11]
  binding signal: 13.5 upbm affinity estimate (log intensity, higher = more binding, comparable within an allelic series)
HOXA4 [12]
  binding signal: 13.8 upbm affinity estimate (log intensity, higher = more binding, comparable within an allelic series)
VAX1 [13]
  binding signal: 13.2 upbm affinity estimate (log intensity, higher = more binding, comparable within an allelic series)
VAX1 [14]
  binding signal: 13.1 upbm affinity estimate (log intensity, higher = more binding, comparable within an allelic series)
HOXA2 [15]
  binding signal: 10.9 upbm affinity estimate (log intensity, higher = more binding, comparable within an allelic series)
HOXA4 [17]
  binding signal: 11.7 upbm affinity estimate (log intensity, higher = more binding, comparable within an allelic series)
HOXA2 [18]
  binding signal: 12.6 upbm affinity estimate (log intensity, higher = more binding, comparable within an allelic series)
VAX1 [19]
  binding signal: 13.1 upbm affinity estimate (log intensity, higher = more binding, comparable within an allelic series)

## CGGTTCCC
HOXB4 [1]
  binding signal: 7.65 upbm affinity estimate (log intensity, higher = more binding, comparable within an allelic series)
HOXB4 [10]
  binding signal: 7.57 upbm affinity estimate (log intensity, higher = more binding, comparable within an allelic series)

## GGCCCCCC
HOXB4 [1]
  binding signal: 7.99 upbm affinity estimate (log intensity, higher = more binding, comparable within an allelic series)
HOXB4 [10]
  binding signal: 7.93 upbm affinity estimate (log intensity, higher = more binding, comparable within an allelic series)
